Keap1 Nrf2 FP = disrupts human Keap1 binding to Nrf2 peptide. Q14145. Keap1 Kelch-Nrf2 peptide fluorescence polarization, 1536-well. inhibition, % at 9.4 µM. 0.15% of 340,000 active. AID 504523; in the data active = inhibition above about 12%;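 also: human Keap1 Kelch domain with fluorescein labeled Nrf2 9mer peptide probe; 0% = neutral control wells and 100% = peptide positive control; higher means more block of Keap1 binding to Nrf2 peptide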
Target sequence (Q14145 whole entry, looked up, the tested form may be a part): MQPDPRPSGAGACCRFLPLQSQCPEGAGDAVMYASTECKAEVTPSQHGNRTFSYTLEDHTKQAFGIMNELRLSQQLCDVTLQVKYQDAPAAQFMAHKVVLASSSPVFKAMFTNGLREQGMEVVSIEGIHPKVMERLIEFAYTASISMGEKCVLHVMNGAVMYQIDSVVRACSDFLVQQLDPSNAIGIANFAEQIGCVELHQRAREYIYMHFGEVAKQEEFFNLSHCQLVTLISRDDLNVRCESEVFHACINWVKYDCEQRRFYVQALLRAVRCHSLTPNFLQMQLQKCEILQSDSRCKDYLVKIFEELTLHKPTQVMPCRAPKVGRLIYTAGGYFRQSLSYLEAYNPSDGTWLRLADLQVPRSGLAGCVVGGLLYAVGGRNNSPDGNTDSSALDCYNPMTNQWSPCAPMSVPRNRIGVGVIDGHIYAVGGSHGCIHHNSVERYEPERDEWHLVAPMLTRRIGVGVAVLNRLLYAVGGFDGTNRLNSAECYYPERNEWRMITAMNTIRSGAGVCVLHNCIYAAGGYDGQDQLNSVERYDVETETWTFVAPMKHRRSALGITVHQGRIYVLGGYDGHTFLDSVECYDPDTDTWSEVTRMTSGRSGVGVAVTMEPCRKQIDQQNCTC
cardiac RTF act = cardiac RTF calcium sensitization. P19429+P45379. IANBD-labeled TnC RTF fluorescence at EC20 calcium; 0% EC20 calcium, 100% full calcium. activation, % at 7.2 µM. 0.24% of 340,000 active. AID 493008;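 active = activation above the mean over all tested compounds plus 3 SD, cut at about 30% in these data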;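 also: rise in fluorescence read as greater calcium sensitivity of cardiac thin filaments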
C-LANA FP = inhibitors of KSHV LANA C-terminal domain DNA binding; MBP-C-LANA/FAM-LBS DNA binding, fluorescence polarization; inhibition, % at 9 µM; 0.078% of 340,000 active;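 active = highest replicate inhibition at or above 60% at 9 µM, even if other replicates fall short; inactive = all replicates below 60% inhibition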;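 also: 0% = neutral control wells and 100% = 4 µM acridine orange control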
Cardiac RTF inh = cardiac RTF calcium desensitization. P19429+P45379. IANBD-labeled cardiac RTF, Ca2+ fluorescence. inhibition, % at 7.15 µM. 0.12% of 340,000 active. AID 493244;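 active = inhibition above the mean inhibition of all tested compounds plus 3 SD, cut at about 17% in these data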;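 also: assay run at fixed EC70 calcium of 1.6 mM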
E coli Lon inh = inhibitors of E. coli Lon protease | P0A9M0 | purified E. coli Lon protease, fluorescence polarization | inhibition, % at 7.94 µM | 0.42% of 360,000 active | AID 602123; in the data active = inhibition above about 13%, passing the limit was not always enough;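 also: 0% = enzyme with probe and DMSO and 100% = no enzyme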
eLon confirm = E. coli Lon inhibition confirmation; shares compounds with E coli Lon inh; purified E. coli Lon, fluorescence polarization; inhibition, % at 7.94 µM; 31% of 1,400 active; AID 602230; in the data active = inhibition above about 16%;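 also: 0% = enzyme with probe and DMSO and 100% = no enzyme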
Active calls of the source: *. Only some compounds are listed: those with a hit (about 0.82% of all), similar ones and a draw of the others.

Screening Cc1cc(Br)cn2c(Cc3ccsc3)c(C3CCCCC3)nc12 returned E coli Lon inh 49.9* and eLon confirm 53.5*.
For O=C1N[C@@H](Cc2ccccc2)C(=O)N2[C@H]1C[C@]1([C@]34C[C@H]5C(=O)N[C@@H](Cc6ccccc6)C(=O)N5[C@H]3N(S(=O)(=O)c3ccccc3)c3ccccc34)c3ccccc3N(S(=O)(=O)c3ccccc3)[C@H]21 the results were Keap1 Nrf2 FP 5.1, cardiac RTF act -0.6, C-LANA FP 0.4, Cardiac RTF inh -11.5, E coli Lon inh 54.8* and eLon confirm 11.5.
For CC1(OC(=O)c2ccco2)C(=O)C=C2C=C(C3CC3)OC=C2C1=O (stereo not given) the results were Keap1 Nrf2 FP -1.5, cardiac RTF act 8.4, C-LANA FP 10.8, Cardiac RTF inh -10.1, E coli Lon inh 25.4* and eLon confirm 13.0.
O=S(=O)(Nc1ncccn1)c1ccc(Nc2ncnc3ccccc23)cc1 was read as Keap1 Nrf2 FP 3.0, cardiac RTF act 3.1, C-LANA FP 0.1, Cardiac RTF inh 2.4, E coli Lon inh 19.6* and eLon confirm 80.6*.
`O=C(COc1ccc(F)cc1Cl)NC1CCCCCC1` gave Keap1 Nrf2 FP 3.8, cardiac RTF act -3.6, C-LANA FP -1.1, Cardiac RTF inh -3.5, E coli Lon inh 159.8* and eLon confirm -8.2.
Screening CCc1oc(C(=O)O)cc1CN(CC)CC returned Keap1 Nrf2 FP -3.5, cardiac RTF act 1.2, C-LANA FP 0.8, Cardiac RTF inh -7.9 and E coli Lon inh -0.2.
Screening COc1ccccc1NC(=O)CSc1nncn1-c1ccccc1 returned Keap1 Nrf2 FP 1.8, cardiac RTF act -1.4, C-LANA FP 1.8, Cardiac RTF inh -7.2 and E coli Lon inh 2.3.
Screening COc1cc(C)ccc1OCc1cc(C(=O)N(C)CCCN2CCOCC2)no1 returned Keap1 Nrf2 FP -1.3, cardiac RTF act 2.2, C-LANA FP -0.6, Cardiac RTF inh -2.1 and E coli Lon inh 1.9.
Screening CCN(CC)CCCNc1ccc2ncn3c4ccc(O)cc4c(=O)c1c23 returned Keap1 Nrf2 FP 108.1*, cardiac RTF act 291.7*, C-LANA FP 146.6*, Cardiac RTF inh -340.1, E coli Lon inh active and eLon confirm active.
O=C1NC(c2ccc(Cl)c([N+](=O)[O-])c2)Nc2ccccc21 (stereo not given) was read as Keap1 Nrf2 FP -7.5, cardiac RTF act 3.6, C-LANA FP 0.4, Cardiac RTF inh -5.0 and E coli Lon inh 3.1.
`CC(Sc1ccc(S(=O)(=O)N(C)C)cn1)C(=O)NC1CCCC1` (stereo not given) gave Keap1 Nrf2 FP 2.6, cardiac RTF act -4.5, C-LANA FP -1.4, Cardiac RTF inh -3.0, E coli Lon inh 24.6* and eLon confirm -33.6.
For COc1ccc(C#Cc2ccc3c(c2)O[C@H](CN(C)S(=O)(=O)c2ccccc2F)[C@H](C)CN([C@H](C)CO)S3(=O)=O)cc1 the results were E coli Lon inh -16.0.
Screening CCCCCCCCN1C(=O)[C@H](CC(=O)N2CCSCC2)C[C@@]2(C(=O)OCC)CCCC=C12 returned E coli Lon inh -5.1.
For O=C(COc1ccccc1Cl)NC(=O)NC1CCCCC1 the results were Keap1 Nrf2 FP -1.7, cardiac RTF act 8.1, C-LANA FP -0.8, Cardiac RTF inh 6.9 and E coli Lon inh -4.5.
For N#Cc1c(N)sc(=S)c2c1CCCCC2 the results were Keap1 Nrf2 FP 3.4, cardiac RTF act 2.0, C-LANA FP 11.0, Cardiac RTF inh -4.7, E coli Lon inh 20.3* and eLon confirm -49.0.
`COc1ccc(Cc2c(-c3ccc(F)cc3)nc3cc(C)c(Br)c(C)n23)c(C)c1` gave E coli Lon inh 1.8.
For N#Cc1c(F)cccc1NCc1cccnc1 the results were Keap1 Nrf2 FP -6.9, cardiac RTF act -3.0, C-LANA FP 1.0, Cardiac RTF inh 3.7 and E coli Lon inh -3.9.
COC(=O)[C@]12CCCCC=C1N(Cc1cccc3ccccc13)C(=O)[C@H](CC(=O)N1CCCC1)C2 was read as E coli Lon inh -2.5.
